The values that follow come from PubChem BioAssay (EPA / NIEHS).

The nature of assay [1]: ATG_CRE_CIS: Attagene CIS-FACTORIAL HepG2 Assay for human cAMP Responsive Element (CRE) binding protein 3 (AID 2282926). The settings on record: HepG2 CRE cis-reporter, Attagene multiplexed mRNA; actives raise or lower the signal. Put shortly: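 Assay format: transient reporter transfection of HepG2, 24 h treatment, total RNA isolation with DNase I step. Reporter abundance read by fluorescence after PCR and capillary separation; DMSO-normalised gain or loss fitting.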

Assay [2] concerns the target CCAAT/enhancer-binding protein beta (Homo sapiens) (UniProt P17676). The experiment in a line: ATG_C_EBP_CIS: Attagene CIS-FACTORIAL HepG2 Assay for human CCAAT/Enhancer Binding Protein (C/EBP) beta (AID 2282927). The settings on record: HepG2 Attagene cis-factorial transcription factor reporter; actives raise or lower the signal. Put shortly: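 Endogenous C/EBPb-driven reporter transcripts measured in transfected human HepG2 cells at 24 h via RT-PCR and capillary electrophoresis of labelled fragments. Activity fitted in both directions relative to DMSO baseline.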

Assay [3] in a line: ATG_CMV_CIS: Attagene CIS-FACTORIAL HepG2 Assay for human CMV (Internal Marker) (AID 2282928).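 Note: endpoint acts as a background internal control marker rather than a target.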 The settings on record: HepG2 CMV promoter reporter, transcription factor profiling; actives raise or lower the signal. Put shortly:
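24 h chemical treatment, HepG2 with transient multi-reporter transfection; RNA → oligo(dT) RT → PCR → 6-FAM extension → HpaI digest → CE fluorescence. Bidirectional fit, DMSO negative control.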

Assay [4] deals with Aryl hydrocarbon receptor (Homo sapiens) (UniProt P35869). As to the kind of experiment: ATG_Ahr_CIS: Attagene CIS-FACTORIAL HepG2 Assay for human Aryl Hydrocarbon Receptor (Ahr) (AID 2282930). The settings on record: HepG2 AhR cis-factorial reporter transcription; actives raise or lower the signal. In outline:
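Reporter mRNA levels, quantified by RT-PCR and fluorescent capillary electrophoresis, reflect endogenous AhR transcriptional activity in HepG2 cells carrying transfected cis-promoter reporter constructs. Readout at 24 h post-dose; gain or loss fitted against DMSO baseline.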

Assay [5] in a line: ATG_AP_1_CIS: Attagene CIS-FACTORIAL HepG2 Assay for human Activator Protein 1 (AP-1) (AID 2282931). The settings on record: HepG2 Attagene cis-factorial AP-1 reporter mRNA; actives raise or lower the signal. Put shortly:
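HepG2 cells transiently transfected with cis-element-driven multiplex reporter units; 24 h compound exposure. Reporter mRNA quantified by RT-PCR, FAM-labelled fragments resolved by capillary electrophoresis; bidirectional fit versus DMSO baseline.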

The nature of assay [6]: ATG_AP_2_CIS: Attagene CIS-FACTORIAL HepG2 Assay for human Activator Protein 2 (AP-2) (AID 2282932). The following applies: HepG2 AP-2 cis-reporter, Attagene transcription factor profiling; actives raise or lower the signal. In outline: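 Transiently transfected HepG2 cells are exposed to chemical for 24 h. Reporter transcripts are then measured as fluorescence following RT-PCR and capillary separation, and gain- or loss-of-signal is fitted relative to DMSO.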

Assay [7] can be described thus: ATG_BRE_CIS: Attagene CIS-FACTORIAL HepG2 Assay for human Bone Morphogenetic Protein (BMP) Response Element (BRE) (AID 2282933). The following applies: HepG2 BMP response element reporter, Attagene transcription factor profiling; actives raise or lower the signal. Put shortly: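 Read-out: reporter mRNA induction quantified by RT-PCR and capillary electrophoresis after 24 h chemical exposure of transfected HepG2 cells. Endogenous factor activity on the BMP response element; gain or loss fitted against DMSO baseline.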

Assay [8] has as its target Retinoic acid receptor alpha (Homo sapiens) (UniProt P10276). The experiment in a line: ATG_DR5_RAR_CIS: Attagene CIS-FACTORIAL HepG2 Assay for human Retinoic Acid Receptor Alpha (RARE), DR5 submotif (AID 2282934). The following applies: HepG2 Attagene cis-factorial RARE DR5 reporter, mRNA; actives raise or lower the signal. In outline: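 Reporter transcripts from a DR5-regulated unit, measured via RT-PCR plus capillary electrophoresis, reflect endogenous RAR activity in transiently transfected human HepG2 liver cells. Exposure lasted 24 h; gain or loss of signal scored against DMSO.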

Assay [9] concerns the target Transcription factor E2F1 (Homo sapiens) (UniProt Q01094). As to the kind of experiment: ATG_E2F_CIS: Attagene CIS-FACTORIAL HepG2 Assay for human E2F Transcription Factor 1 (AID 2282935). The following applies: HepG2 Attagene cis-reporter, E2F reporter RNA transcripts; actives raise or lower the signal. Put shortly:
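Fluorescent RT-PCR products, digested with HpaI for 2 h at 37 C, are separated by capillary electrophoresis. Source RNA comes from transfected HepG2 cultures treated for 24 h.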

A short description of assay [10]: ATG_E_Box_CIS: Attagene CIS-FACTORIAL HepG2 Assay for human Enhancer Box (E-box) (AID 2282936). The settings on record: HepG2 E-box cis-reporter transcription, actives raise or lower the signal. In outline: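 Fluorescent reporter fragments separated by capillary electrophoresis gave the signal; mRNA came from HepG2 cells transfected with cis-element reporters and treated 24 h. Curves fitted bidirectionally relative to DMSO controls.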

Assay [11] can be described thus: ATG_M_61_CIS: Attagene CIS-FACTORIAL HepG2 Assay for M61 Transcription Factor (Internal Marker) (AID 2282937). The settings on record: HepG2 Attagene CIS-FACTORIAL M61 internal marker reporter; actives raise or lower the signal. Put shortly:
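HepG2 cells transiently transfected with cis-element-driven multiple reporter transcription units, dosed for 24 h. Reporter mRNA measured by RT-PCR, 6-FAM primer-extension labelling, HpaI digestion and capillary electrophoresis; bidirectional fit versus DMSO baseline.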

A short description of assay [12]: ATG_EGR_CIS: Attagene CIS-FACTORIAL HepG2 Assay for human Early Growth Response 1 (EGR1) (AID 2282938). The following applies: HepG2 Attagene CIS-FACTORIAL EGR reporter mRNA; actives raise or lower the signal. Put shortly: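 HepG2 cells transiently transfected with cis-promoter-driven multiplexed reporter transcription units; reporter mRNA measured 24 h after compound dosing by RT-PCR, 6-FAM primer extension, HpaI digestion and capillary electrophoresis. Bidirectional fit versus DMSO baseline.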

Assay [13] in a line: ATG_M_19_CIS: Attagene CIS-FACTORIAL HepG2 Assay for M19 Transcription Factor (Internal Marker) (AID 2282939). The following applies: HepG2 Attagene CIS-FACTORIAL M19 internal marker reporter; actives raise or lower the signal. Put shortly:
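Readout: fluorescent reporter-transcript fragments by capillary electrophoresis after RT-PCR. Human HepG2 liver cells carried transfected MRTU constructs reporting endogenous transcription-factor activity; exposure 24 h. Gain or loss of signal fitted relative to DMSO.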

The nature of assay [14]: ATG_ERE_CIS: Attagene CIS-FACTORIAL HepG2 Assay for Estrogen Response Element (ERE) (AID 2282940). The settings on record: HepG2 ERE cis-reporter, Attagene RNA transcript; actives raise or lower the signal. Put shortly:
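Readout: reporter mRNA induction by RT-PCR, FAM-labelled primer extension, HpaI digestion and capillary electrophoresis, 24 h after dosing transfected HepG2 cells. Endogenous transcription factors act on cis-element-regulated reporters. Gain or loss fitted against DMSO.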

Assay [15] can be described thus: ATG_Ets_CIS: Attagene CIS-FACTORIAL HepG2 Assay for human Erythroblast Transformation Specific (ETS) (AID 2282941). The settings on record: HepG2 ETS cis-reporter transcription, actives raise or lower the signal. In outline:
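Cis-regulated reporter mRNA induction in HepG2 (transient transfection), 24 h exposure, RT-PCR plus capillary electrophoresis detection; DMSO serves as negative control and baseline.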

In assay [16] the target is Hepatocyte nuclear factor 3-beta (Homo sapiens) (UniProt Q9Y261). As to the kind of experiment: ATG_FoxA2_CIS: Attagene CIS-FACTORIAL HepG2 Assay for human Forkhead box A2 (FOXA2) (AID 2282942). The settings on record: HepG2 cis-reporter transcription factor activity, 24 h; actives raise or lower the signal. Put shortly:
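HepG2 cells transiently transfected with multiple cis-regulated reporter transcription units, dosed for 24 h. Reporter mRNA measured by RT-PCR, 6-FAM labelling, HpaI digestion and capillary electrophoresis; bidirectional fitting against DMSO baseline.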

A short description of assay [17]: ATG_FoxO_CIS: Attagene CIS-FACTORIAL HepG2 Assay for human Forkhead box O (FoxO) (AID 2282943). The following applies: HepG2 Attagene cis-reporter, FoxO element, mRNA; actives raise or lower the signal. In outline:
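Endogenous transcription factor activity read from multiplexed cis-promoter reporter transcripts in transiently transfected HepG2, 24 h after dosing. Reporter RNA measured via RT-PCR plus capillary electrophoresis of FAM-labeled products; gain or loss relative to DMSO.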

A short description of assay [18]: ATG_GATA_CIS: Attagene CIS-FACTORIAL HepG2 Assay for human GATA Binding Protein (AID 2282944). The following applies: HepG2 GATA cis-element reporter, Attagene multiplex mRNA; actives raise or lower the signal. Put shortly:
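Read-out: fluorescent reporter mRNA fragments resolved by capillary electrophoresis after RT-PCR. Human liver HepG2 cells carried transiently transfected cis-regulated reporter constructs; chemicals incubated 24 h; gain or loss of signal fitted relative to DMSO.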

A short description of assay [19]: ATG_GLI_CIS: Attagene CIS-FACTORIAL HepG2 Assay for human Zinc Finger Protein GLI1 (AID 2282945). The settings on record: HepG2, Attagene cis-factorial reporter mRNA, GLI element; actives raise or lower the signal. Put shortly:
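Bidirectional curve fits relative to DMSO, using reporter mRNA levels from RT-PCR plus capillary electrophoresis. Cells were HepG2 transiently carrying cis-regulated reporter constructs, harvested 24 h after dosing.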

The nature of assay [20]: ATG_DR4_LXR_CIS: Attagene CIS-FACTORIAL HepG2 Assay for human Liver X Receptor (LXR), DR4 submotif (AID 2282929). The settings on record: HepG2 Attagene DR4 cis-reporter, mRNA transcription; actives raise or lower the signal. In outline: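 HepG2 cells transiently transfected with cis-promoter-driven multiplexed reporter units (DR4 element) were dosed for 24 h. Reporter mRNA was quantified by RT-PCR, fluorescent primer extension, HpaI digestion and capillary electrophoresis; bidirectional fitting versus DMSO baseline.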

The source made the active and inactive calls. Rule for the calls: active = hit-call score of the fitted dose curve at least 0.9, where 1 is the maximum; inactive = score below 0.9.

Chain of CCAAT/enhancer-binding protein beta (Homo sapiens) (P17676 whole entry, looked up, the tested form may be a part): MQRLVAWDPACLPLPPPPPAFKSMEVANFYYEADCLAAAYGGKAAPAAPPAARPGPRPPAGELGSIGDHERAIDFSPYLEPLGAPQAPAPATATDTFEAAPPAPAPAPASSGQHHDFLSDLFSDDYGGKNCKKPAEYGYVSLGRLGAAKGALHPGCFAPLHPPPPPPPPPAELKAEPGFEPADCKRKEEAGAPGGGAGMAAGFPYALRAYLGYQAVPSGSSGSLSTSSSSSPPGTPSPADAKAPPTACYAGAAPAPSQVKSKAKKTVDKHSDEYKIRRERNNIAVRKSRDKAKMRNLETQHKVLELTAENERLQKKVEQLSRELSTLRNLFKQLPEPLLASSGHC
Chain of Retinoic acid receptor alpha (Homo sapiens) (P10276 whole entry, looked up): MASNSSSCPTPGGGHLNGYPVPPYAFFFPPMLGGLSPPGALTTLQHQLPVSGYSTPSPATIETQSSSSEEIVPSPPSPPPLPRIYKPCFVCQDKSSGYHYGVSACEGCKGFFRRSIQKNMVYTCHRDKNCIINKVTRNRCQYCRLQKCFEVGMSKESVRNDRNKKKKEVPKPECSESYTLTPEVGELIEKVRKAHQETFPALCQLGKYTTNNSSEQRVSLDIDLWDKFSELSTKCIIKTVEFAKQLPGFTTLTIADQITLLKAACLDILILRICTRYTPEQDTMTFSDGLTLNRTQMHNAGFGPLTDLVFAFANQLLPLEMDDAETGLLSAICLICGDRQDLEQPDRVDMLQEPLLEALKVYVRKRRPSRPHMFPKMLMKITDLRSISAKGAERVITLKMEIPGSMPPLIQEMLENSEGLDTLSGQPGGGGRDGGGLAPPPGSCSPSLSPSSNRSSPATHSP
Chain of Transcription factor E2F1 (Homo sapiens) (Q01094 whole entry, looked up): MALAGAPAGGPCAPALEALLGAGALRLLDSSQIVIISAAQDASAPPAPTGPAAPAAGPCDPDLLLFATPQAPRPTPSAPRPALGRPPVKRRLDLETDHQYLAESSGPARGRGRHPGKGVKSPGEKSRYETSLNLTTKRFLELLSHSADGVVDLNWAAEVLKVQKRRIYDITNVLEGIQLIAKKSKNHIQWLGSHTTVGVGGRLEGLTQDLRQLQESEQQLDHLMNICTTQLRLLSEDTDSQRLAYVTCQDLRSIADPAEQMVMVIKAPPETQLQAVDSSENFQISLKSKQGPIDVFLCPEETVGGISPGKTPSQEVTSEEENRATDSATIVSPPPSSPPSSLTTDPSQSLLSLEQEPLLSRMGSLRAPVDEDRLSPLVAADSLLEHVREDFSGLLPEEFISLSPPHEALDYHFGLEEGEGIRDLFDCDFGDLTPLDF
Chain of Hepatocyte nuclear factor 3-beta (Homo sapiens) (Q9Y261 whole entry, looked up): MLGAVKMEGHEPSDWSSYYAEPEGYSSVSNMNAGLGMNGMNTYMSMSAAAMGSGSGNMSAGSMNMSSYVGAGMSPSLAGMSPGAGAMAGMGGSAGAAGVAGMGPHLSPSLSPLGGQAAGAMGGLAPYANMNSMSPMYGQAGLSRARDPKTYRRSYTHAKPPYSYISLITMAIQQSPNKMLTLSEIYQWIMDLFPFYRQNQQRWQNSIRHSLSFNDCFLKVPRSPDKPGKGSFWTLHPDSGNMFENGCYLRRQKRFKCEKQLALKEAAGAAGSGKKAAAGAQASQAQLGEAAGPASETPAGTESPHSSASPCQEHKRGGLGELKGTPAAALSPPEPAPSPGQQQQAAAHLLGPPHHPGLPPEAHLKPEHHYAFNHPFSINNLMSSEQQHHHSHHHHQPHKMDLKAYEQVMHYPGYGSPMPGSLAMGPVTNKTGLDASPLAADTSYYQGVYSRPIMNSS
Chain of Aryl hydrocarbon receptor (Homo sapiens) (P35869 whole entry, looked up): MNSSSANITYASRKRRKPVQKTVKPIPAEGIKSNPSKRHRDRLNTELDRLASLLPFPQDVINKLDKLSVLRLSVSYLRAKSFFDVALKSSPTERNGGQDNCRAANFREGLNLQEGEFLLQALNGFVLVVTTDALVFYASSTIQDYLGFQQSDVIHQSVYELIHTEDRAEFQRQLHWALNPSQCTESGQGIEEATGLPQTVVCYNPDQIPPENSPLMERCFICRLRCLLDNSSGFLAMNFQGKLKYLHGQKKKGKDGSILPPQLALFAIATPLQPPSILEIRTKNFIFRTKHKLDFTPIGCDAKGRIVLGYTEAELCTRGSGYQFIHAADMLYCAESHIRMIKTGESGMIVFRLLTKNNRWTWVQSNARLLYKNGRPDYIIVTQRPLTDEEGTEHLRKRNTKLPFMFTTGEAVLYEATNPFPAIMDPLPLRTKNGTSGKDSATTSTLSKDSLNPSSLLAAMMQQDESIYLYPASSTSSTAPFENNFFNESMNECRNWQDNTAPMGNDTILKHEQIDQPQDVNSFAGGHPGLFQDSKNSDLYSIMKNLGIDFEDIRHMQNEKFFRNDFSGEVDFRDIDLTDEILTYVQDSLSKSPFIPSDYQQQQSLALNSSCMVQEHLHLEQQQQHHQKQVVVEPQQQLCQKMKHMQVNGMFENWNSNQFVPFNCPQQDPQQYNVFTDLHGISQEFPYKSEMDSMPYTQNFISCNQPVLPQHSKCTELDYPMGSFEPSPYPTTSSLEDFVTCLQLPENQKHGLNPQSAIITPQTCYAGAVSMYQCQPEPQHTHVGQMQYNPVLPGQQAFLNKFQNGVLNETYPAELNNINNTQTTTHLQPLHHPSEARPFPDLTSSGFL

As to `Cc1ccc(N/N=c2\c(=O)cc/c(=N/Nc3ccc(S(=O)(=O)O)cc3)c2=O)c(C)c1`, the molecule was called inactive in assay [1], in assay [2], in assay [3], in assay [5], in [6] and in assay [7]. The result in [8], in assay [9], in [10], in assay [11], in assay [12] and in assay [13] was inactive. Also, the result in [15], in assay [16], in [17], in assay [18] and in assay [19] was inactive. Also, the half-maximal activity concentration (AC50) is 9.18 µM (active) in assay [4] and 100 µM (active) in assay [14].

As for `O=Nc1ccc(O)cc1`, the molecule was classed as inactive in [1], in assay [2], in [3], in [4], in [5] and in assay [7]. The molecule was classed as inactive in [8], in [9], in assay [10], in assay [11], in assay [12] and in [13]. Also, the molecule was classed as inactive in [15], in [16], in assay [17], in [18] and in [19]. In assay [14], the AC50 was 56.4 µM (active).

Take `CCC(=O)Oc1ccc(/C(CC)=C(\CC)c2ccc(OC(=O)CC)cc2)cc1`: the AC50 was 25.9 µM (active) in assay [1]; 6.03 µM (active) in assay [20]; 11.6 µM (active) in assay [5]; 20.4 µM (active) in assay [10]; 45.1 µM (active) in assay [12]; 0.0825 µM (active) in assay [14]. Further, in assay [19], the AC50 is 51.5 µM (active). Besides, the result in assay [2], in [3], in assay [6], in [8], in assay [9] and in [11] was inactive. Further, the molecule was called inactive in assay [13], in assay [15], in assay [16], in assay [17] and in [18].
